Results filed as inconclusive are left out. Entries that show only a call come without a potency. Active and inactive are the calls of the source. Calls follow the shape of the full dose curve.
Assay: Primary qHTS for Huh7 cytotoxicity: counterscreen for inhibitors of MERS-S pseudotyped particle cell entry (AID 1479147)
Settings: cell viability read-out; series mostly up to 57.1 µM

| Compound | Potency |
| --- | --- |
| CCCc1cc(C(N)=S)ccn1 | inactive |
| Cc1cccc(C)c1NC(=O)C(C)N (stereo unspecified) | inactive |
| C#C[C@]1(OC(C)=O)CC[C@H]2[C@@H]3CCC4=C/C(=N/O)CC[C@@H]4[C@H]3CC[C@@]21CC | inactive |
| C[C@H]1C[C@H]2[C@@H]3CCC4=CC(=O)C=C[C@]4(C)[C@@]3(Cl)[C@@H](O)C[C@]2(C)[C@@]1(O)C(=O)CO | inactive |
| CCOc1ccc(NC(C)=O)cc1 | inactive |
| CC(C)=CCOc1ccc(/C=C/C(=O)c2ccc(OCC=C(C)C)cc2OCC(=O)O)cc1 | inactive |
| NCCc1ccc(O)c(O)c1 | inactive |
| O=C(O)CCNC(=O)c1ccccc1 | inactive |
| OC[C@@H](O)[C@H](O)[C@H](O)[C@@H](O)CO | inactive |
| CC(C)c1cc2c(cc1S(=O)(=O)O)[C@@]1(C)CCC[C@@](C)(C(=O)O)[C@@H]1CC2 | inactive |
| C/C(=C(/OCCOc1ccc(Cl)cc1)c1ccc(Cl)cc1Cl)n1ccnc1 | inactive |
| COc1cccc(N(C)C(=S)Oc2ccc3c(c2)CCCC3)n1 | inactive |
| CNC(=O)c1c(I)c(NC(=O)CCCCC(=O)Nc2c(I)c(C(=O)O)c(I)c(C(=O)NC)c2I)c(I)c(C(=O)O)c1I | inactive |
| CC(=O)OCC(=O)[C@@]12N=C(C)O[C@@H]1C[C@H]1[C@@H]3CCC4=CC(=O)C=C[C@]4(C)[C@H]3[C@@H](O)C[C@@]12C | inactive |
| O=C(OCC(COC(=O)c1cccnc1)(COC(=O)c1cccnc1)COC(=O)c1cccnc1)c1cccnc1 | inactive |
| CC(=O)OCC(=O)[C@@]1(O)CCC2C3CCC4=CC(=O)CC[C@]4(C)C3[C@@H](O)C[C@@]21C (stereo partly specified) | inactive |

Source: PubChem BioAssay (NCATS)
